Source: PubChem BioAssay (Tox21)
Several values for one entry are separate records, joined by “and”; a condition that tells them apart may be missing. Identical values can stand only once. Inconclusive results are not listed. Entries that show only a call come without a potency. Some compounds were tested as several samples or in several runs, with calls that do not always agree. Activity calls are given as the source filed them. Unless noted, the call rests on the fitted dose curve; in most records, active means well fitted curve in the direction sought with a large enough effect in the repeat runs; inconclusive means weak or mixed curves; inactive means no such curve, though single readings can be large; an effect the other way counts as inactive or inconclusive.

Tests used:
[1] = target: Luciferin 4-monooxygenase (Photinus pyralis) (UniProt P08659); assay: qHTS assay to identify small molecule inhibitors of firefly luciferase (AID 1224835); further: nearly all actives have a fitted effect of over 25% in size
Summary of the method: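 Quantitative HTS format; KM concentrations of both substrates. Purified P. pyralis FLuc activity quantified from luminescence images.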

[2] = qHTS assay to identify small molecule agonists of the constitutive androstane receptor (CAR) signaling pathway - cell viability counter screen (AID 1224836); further: nearly all actives have a fitted effect of over 45% in size
Summary of the method: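 Compound titrations (15 concentrations) went onto HepG2-CYP2B6-hCAR cells 4 h after seeding, alongside PK11195 at a final 0.75 uM; a 23 h, 37 C/5% CO2 incubation preceded CellTiter-Fluor viability measurement.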

[3] = qHTS assay to identify small molecule antagonists of the constitutive androstane receptor (CAR) signaling pathway - cell viability counter screen (AID 1224837); further: nearly all actives have a fitted effect of over 45% in size
Summary of the method: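 Using CellTiter-Fluor, viability is scored in HepG2 cells stably carrying hCAR and a 2.2kb CYP2B6 reporter after 23 hr compound exposure across 15 concentrations, with CITCO present at 50 nM.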

[4] = target: Nuclear receptor subfamily 1 group I member 3 (Homo sapiens) (UniProt Q14994); assay: qHTS assay to identify small molecule agonists of the constitutive androstane receptor (CAR) signaling pathway (AID 1224839); further: nearly all actives have a fitted effect of over 15% in size
Summary of the method: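 In this screen, CAR-driven CYP2B6 promoter activity is measured by luminescence in HepG2-CYP2B6-hCAR cells after 24 h with test compounds and 0.75 uM PK11195 (final concentration).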

[5] = qHTS assay to identify small molecule antagonists of the estrogen related receptor signaling pathway with the pleiotropic PPARgamma coactivator (PGC) from Tox21 10K library - cell viability counter screen (AID 1224840; active means well fitted cell-killing curve with a large enough effect in the repeat runs, not every such curve was filed as active; further: nearly all actives have a fitted effect of over 40% in size)
Summary of the method: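 Here the PGC/ERR cells serve as a cytotoxicity control: they are exposed to compounds for 17.5 hours at 37 C, and live-cell signal is quantified using CellTiter-Fluor fluorescence.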

[6] = target: Nuclear receptor subfamily 1 group I member 3 (Homo sapiens) (UniProt Q14994); assay: qHTS assay to identify small molecule antagonists of the constitutive androstane receptor (CAR) signaling pathway (AID 1224838);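 further: HepG2 cells stably expressing hCAR with CYP2B6 luciferase reporter stimulated by CITCO; nearly all actives have a fitted effect of over 40% in size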
Summary of the method: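 Reporter luminescence was quantified after 24 h exposure of hCAR/CYP2B6-2.2kb double-stable HepG2 cells to compounds at 15 concentrations in the presence of 50 nM CITCO final.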

[7] = qHTS assay to identify small molecule agonists of the hypoxia (HIF-1) signaling pathway - cell viability counter screen (AID 1224844; calls by dose curve; further: nearly all actives have a fitted effect of over 50% in size)
Summary of the method: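 Multiplexed with the HRE beta-lactamase assay, this viability read used CellTiter-Glo luminescence (30 min, RT) on HRE-bla ME-180 cells treated 17 hrs with compounds in 0.5% dialyzed FBS medium.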

[8] = target: Thyrotropin receptor (Homo sapiens) (UniProt P16473); assay: qHTS assay to identify small molecule agonists of the thyroid stimulating hormone receptor (TSHR) signaling pathway (AID 1224843; calls by dose curve; further: nearly all actives have a fitted effect of over 45% in size)
Summary of the method: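 Cell line HEK293 with TSHR; density 800/well. Exposure 30 min RT. Readout HTRF cAMP (cAMP-d2/anti-cAMP-cryptate), 1 h RT before reading.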

[9] = qHTS assay to identify small molecule antagonists of the estrogen related receptor signaling pathway with the pleiotropic PPARgamma coactivator (PGC) from Tox21 10K library (AID 1224841; call rule not given here; further: actives are mostly falling curves and most rising ones were filed inactive; nearly all actives have a fitted effect of over 50% in size)
Summary of the method: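 Each well held 2,000 PGC/ERR cells, pre-incubated six hours (37 C, 5% CO2). Test substances in DMSO were added by pin tool and left for 18 h at 37 C before luciferase detection by One-Glo.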

[10] = qHTS assay to identify small molecule agonists of the estrogen related receptor signaling pathway with the pleiotropic PPARgamma coactivator (PGC) from Tox21 10K library (AID 1224842); further: nearly all actives have a fitted effect of over 15% in size
Summary of the method: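 PGC/ERR reporter cells (NTP line) were seeded 2,000 per well, rested 6 h at 37 C/5% CO2, then pin-dosed with compounds in DMSO for 18 h at 37 C; luciferase read by One-Glo luminescence after 30 min at room temperature.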
Potency means the concentration at half of the fitted maximal effect.

Chain of Luciferin 4-monooxygenase (Photinus pyralis) (P08659 whole entry, looked up): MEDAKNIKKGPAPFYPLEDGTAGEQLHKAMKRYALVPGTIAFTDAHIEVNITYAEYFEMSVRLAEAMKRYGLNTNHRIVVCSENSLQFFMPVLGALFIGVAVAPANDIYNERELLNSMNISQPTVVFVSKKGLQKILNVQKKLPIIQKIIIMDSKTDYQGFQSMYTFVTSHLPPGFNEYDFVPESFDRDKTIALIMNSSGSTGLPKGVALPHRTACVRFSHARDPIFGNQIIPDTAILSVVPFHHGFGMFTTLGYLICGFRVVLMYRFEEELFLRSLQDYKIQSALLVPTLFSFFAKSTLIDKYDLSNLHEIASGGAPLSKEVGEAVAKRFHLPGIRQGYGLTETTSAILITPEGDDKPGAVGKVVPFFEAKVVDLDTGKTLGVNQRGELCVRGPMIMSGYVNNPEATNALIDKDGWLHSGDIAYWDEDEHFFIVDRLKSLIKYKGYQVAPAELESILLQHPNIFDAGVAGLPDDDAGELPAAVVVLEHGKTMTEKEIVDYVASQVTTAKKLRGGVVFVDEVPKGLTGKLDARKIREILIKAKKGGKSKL
Chain of Thyrotropin receptor (Homo sapiens) (P16473 whole entry, looked up): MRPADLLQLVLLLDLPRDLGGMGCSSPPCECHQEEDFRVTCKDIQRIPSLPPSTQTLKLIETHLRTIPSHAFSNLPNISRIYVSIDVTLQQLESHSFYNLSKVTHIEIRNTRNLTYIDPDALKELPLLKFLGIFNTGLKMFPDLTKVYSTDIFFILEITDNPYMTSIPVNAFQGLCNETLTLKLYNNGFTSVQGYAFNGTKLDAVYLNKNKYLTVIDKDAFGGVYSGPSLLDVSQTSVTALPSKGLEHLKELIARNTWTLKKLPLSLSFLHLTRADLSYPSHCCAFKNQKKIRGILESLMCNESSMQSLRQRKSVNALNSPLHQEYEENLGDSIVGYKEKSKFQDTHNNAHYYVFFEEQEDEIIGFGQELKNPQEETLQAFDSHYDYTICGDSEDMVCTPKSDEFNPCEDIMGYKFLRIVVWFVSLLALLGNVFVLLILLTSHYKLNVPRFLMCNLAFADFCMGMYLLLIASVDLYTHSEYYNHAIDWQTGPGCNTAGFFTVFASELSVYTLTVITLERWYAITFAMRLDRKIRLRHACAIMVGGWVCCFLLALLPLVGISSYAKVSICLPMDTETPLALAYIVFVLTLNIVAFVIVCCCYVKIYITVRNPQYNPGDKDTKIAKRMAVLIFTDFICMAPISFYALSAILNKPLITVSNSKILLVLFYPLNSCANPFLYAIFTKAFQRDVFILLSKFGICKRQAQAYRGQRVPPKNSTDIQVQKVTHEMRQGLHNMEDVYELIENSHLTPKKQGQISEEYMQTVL
Chain of Nuclear receptor subfamily 1 group I member 3 (Homo sapiens) (Q14994 whole entry, looked up): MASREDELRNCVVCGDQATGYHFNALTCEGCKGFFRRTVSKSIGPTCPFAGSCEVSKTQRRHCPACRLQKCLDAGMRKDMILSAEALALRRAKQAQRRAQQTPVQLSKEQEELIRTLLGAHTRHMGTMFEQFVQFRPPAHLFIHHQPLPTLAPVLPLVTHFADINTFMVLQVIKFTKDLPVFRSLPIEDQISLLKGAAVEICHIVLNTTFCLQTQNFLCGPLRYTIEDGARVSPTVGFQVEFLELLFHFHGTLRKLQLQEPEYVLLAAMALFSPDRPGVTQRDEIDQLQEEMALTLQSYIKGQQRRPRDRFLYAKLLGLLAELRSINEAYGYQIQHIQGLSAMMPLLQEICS

Structure (SMILES) | Potency [1] | Potency [2] | Potency [3] | Potency [4] | Potency [5] | Potency [6] | Potency [7] | Potency [8] | Potency [9] | Potency [10]
Fc1ccc(Oc2ccnc3cc(Cl)cc(Cl)c23)cc1 | 35.6 µM (active) | inactive | inactive | 27.3 µM (active) | inactive |  |  |  |  | 
NC(=O)c1ccc(N)nc1 | inactive | inactive | inactive |  | inactive | inactive | 15.5 µM (active) |  |  | 
Clc1ccc(COC(Cn2ccnc2)c2ccc(Cl)cc2Cl)cc1 (stereo not drawn) | inactive | 45.3 µM (active) and 54.3 µM (active) | 40.4 µM (active) and 43.1 µM (active) and 26.6 µM (active) | inactive | 50.8 µM (active) and 54.3 µM (active) | 54.3 µM (active) and 29.8 µM (active) | 32.3 µM (active) and 34.5 µM (active) and inactive | inactive |  | 
COP(=O)(CCC(=O)NCO)OC | inactive | inactive | inactive | inactive | inactive |  | inactive | inactive | inactive | inactive
N#CNC#N | inactive | inactive | inactive | inactive | inactive | inactive | inactive | inactive |  | 
CCOCn1c(-c2ccc(Cl)cc2)c(C#N)c(Br)c1C(F)(F)F | inactive | 4.33 µM (active) | 4.33 µM (active) | inactive | 5.45 µM (active) |  |  |  |  | 
S=C(SSC(=S)N1CCCCC1)N1CCCCC1 | 1.74 µM (active) | 0.841 µM (active) | 0.335 µM (active) | inactive |  | 0.376 µM (active) | 0.338 µM (active) | inactive |  | inactive
CN(C)CCc1c[nH]c2ccc(O)cc12 | inactive | inactive | inactive | inactive | inactive | inactive | inactive |  |  | 
ClC(Cl)=C(c1ccc(Cl)cc1)c1ccc(Cl)cc1 | inactive | inactive | inactive |  | inactive | inactive |  |  | inactive | inactive
C[C@]12CC[C@H]3[C@@H](CCC4=CC(=O)CC[C@@]43C)[C@@H]1CC[C@@H]2O | inactive | inactive | inactive | inactive | inactive | inactive | inactive |  |  | 
CC(=O)/C=C/c1ccc2c(c1)OCO2 | 45 µM (active) | inactive | inactive | inactive |  | inactive | inactive |  |  | inactive
CCOP(=S)(OCC)SCS(=O)(=O)C(C)(C)C | inactive | inactive | inactive |  | inactive | inactive | inactive | inactive |  | 
[Hg+2].[I-].[I-] | 4.48 µM (active) | 34.4 µM (active) | 30.6 µM (active) | inactive | 4.33 µM (active) | 30.6 µM (active) | 1.95 µM (active) |  |  | 
Nc1c(Oc2ccccc2)cc(O)c2c1C(=O)c1ccccc1C2=O | 3.09 µM (active) | inactive | inactive | 6.68 µM (active) | inactive | inactive | inactive |  |  | 
COc1ccc(OC)c(CC(C)N)c1 (stereo not drawn) | inactive | inactive | inactive | inactive | inactive | inactive | inactive | inactive |  | 
N#CCCSCCC#N | inactive | inactive | inactive | inactive | inactive | inactive | inactive | inactive |  | 
CCOC(=O)C1(c2ccccc2)CCN(CCC(C#N)(c2ccccc2)c2ccccc2)CC1 | inactive | inactive | inactive |  | inactive | inactive | inactive | inactive |  | 
BrCBr | inactive | inactive | inactive | inactive | inactive | inactive | inactive | inactive |  | 
O=[N+]([O-])c1cc(Cl)ccc1Cl | inactive | inactive | inactive | inactive | inactive | inactive | inactive | inactive |  | 
CCCN(CCC)CCc1c[nH]c2ccccc12 | inactive | inactive | inactive | inactive | inactive | inactive | inactive | inactive |  | 
COc1cc(N)c(Cl)cc1C(=O)NC1CN2CCC1CC2 (stereo not drawn) | inactive | inactive | inactive | inactive | inactive | inactive | inactive | inactive |  | 
CC1(C)[C@H](C(=O)O[C@H](C#N)c2cccc(Oc3ccccc3)c2)[C@@H]1/C=C(\Cl)C(F)(F)F | inactive | inactive | inactive | inactive | inactive | inactive | inactive | inactive |  | 
Cn1[nH]nnc1=S | 22.4 µM (active) | inactive | inactive | inactive | inactive | inactive | inactive |  |  | 
CC(C)OC(=O)C(O)(c1ccc(Cl)cc1)c1ccc(Cl)cc1 | inactive | inactive | inactive |  | inactive | inactive | 54.9 µM (active) | 48.6 µM (active) |  | 
c1ccc2cc3c(cc2c1)-c1cccc2cccc-3c12 | inactive | inactive | inactive | 0.955 µM (active) |  | inactive | inactive |  | inactive | inactive

Structure (SMILES) | Potency [1] | Potency [2] | Potency [3] | Potency [4] | Potency [5] | Potency [6] | Potency [7] | Potency [8] | Potency [9] | Potency [10]
CN(C)S(=O)(=O)N(SC(F)(Cl)Cl)c1ccccc1 | 35.6 µM (active) | 30.6 µM (active) | 27.3 µM (active) | inactive | 24.3 µM (active) | 21.7 µM (active) | 19.5 µM (active) |  |  | 
O=[N+]([O-])c1ccc2ccc3cccc4ccc1c2c34 | inactive | inactive | inactive | inactive | inactive | 4.85 µM (active) | 34.7 µM (active) |  |  | 
BrC(Br)C(Br)(Br)Br | 22.6 µM (active) | inactive | inactive | inactive | inactive |  |  |  |  | 
ClC1=C(Cl)C2(Cl)C3C(Cl)C=CC3C1(Cl)C2(Cl)Cl (stereo not drawn) | inactive | inactive | inactive |  | inactive | inactive |  | 7.73 µM (active) and 15.4 µM (active) |  | 
CCCCCCCCCCCCCCCC[N+](C)(C)C | inactive | 54.5 µM (active) | 54.5 µM (active) | inactive | inactive and 61.1 µM (active) | inactive | inactive |  |  | 
Oc1ccc(I)cc1 | inactive | inactive | inactive | inactive | inactive | inactive | inactive | inactive |  | 
Fc1cccc(Cl)c1CCl | inactive | inactive | inactive |  | inactive | inactive | inactive | inactive |  | 
CC(C)CCCCCOC(=O)c1ccccc1C(=O)OCCCCCC(C)C | inactive | inactive | inactive | inactive | inactive | inactive | inactive | inactive |  | 
O=c1[nH]c2ccccc2n1C1CCN(CCCC(c2ccc(F)cc2)c2ccc(F)cc2)CC1 | inactive | 54.5 µM (active) | 54.5 µM (active) |  | 24.3 µM (active) and inactive |  | 21.9 µM (active) | inactive | 27.3 µM (active) and 26.6 µM (active) | inactive
Cc1cc(Cl)ccc1O[C@H](C)C(=O)O | inactive | inactive | inactive | inactive | inactive |  | inactive |  |  | 
CCSC(C)CC1CC(=O)C(/C(CC)=N/OC/C=C/Cl)=C(O)C1 (stereo not drawn) | inactive | inactive | inactive |  | inactive |  | inactive | inactive | 2.11 µM (active) | inactive
CCC[CH2][Sn]([CH2]CCC)([CH2]CCC)[O]C(=O)c1ccccc1 | 35.6 µM (active) | 0.77 µM (active) | 1.22 µM (active) |  | 1.22 µM (active) |  | 0.549 µM (active) |  |  | inactive
O=C(Nc1ccc2[nH]ccc2c1)c1cc2cc(F)ccc2n1Cc1cccc(F)c1 | inactive | inactive | 61.1 µM (active) | 27.3 µM (active) |  |  | 43.6 µM (active) |  | inactive | 2.73 µM (active)
Cc1c(Cl)c(=O)oc2cc(OP(=O)(OCCCl)OCCCl)ccc12 | inactive | inactive | inactive | inactive | inactive |  | inactive | inactive |  | 
CC(=O)Nc1ccc2c(c1)Cc1ccccc1-2 | 28.7 µM (active) | inactive | inactive | 31.1 µM (active) | inactive |  | inactive |  |  | 
O=S(=O)(c1ccc(Cl)cc1)c1ccc(Cl)cc1 | inactive | inactive | inactive | 49.2 µM (active) | inactive |  | inactive |  |  | inactive
COC12CC[C@@]3(C[C@@H]1C(C)(O)C(C)(C)C)[C@H]1Cc4ccc(O)c5c4[C@@]3(CCN1CC1CC1)[C@H]2O5 (stereo partly drawn) | inactive | 43 µM (active) | 54.1 µM (active) | inactive | 43 µM (active) |  | 34.4 µM (active) | inactive | 60.7 µM (active) | inactive
CC(C)(C)OO | inactive | inactive | inactive | inactive | inactive |  | inactive | inactive |  | 
CC(=O)c1cc(C(C)(C)C)cc2c1CCC2(C)C | inactive | inactive | inactive |  | inactive |  | inactive |  | inactive | inactive
Oc1ccc(C(c2ccc(O)cc2)(C(F)(F)F)C(F)(F)F)cc1 | inactive | inactive | inactive | 4.31 µM (active) and 5.45 µM (active) |  |  | inactive | 30.5 µM (active) | 60.8 µM (active) | inactive
CCC(C)(C)C(=O)OC1=C(c2ccc(Cl)cc2Cl)C(=O)OC12CCCCC2 | 31.7 µM (active) | inactive | inactive | inactive | inactive |  | 49 µM (active) | inactive | inactive | 
Clc1ccc(-c2ccc(Cl)c(Cl)c2Cl)c(Cl)c1Cl | inactive | inactive | inactive |  | inactive |  |  |  | inactive | inactive
O=C1C=CC(=O)c2ccccc21 | 20 µM (active) | 54.5 µM (active) | 43.3 µM (active) | inactive | 61.1 µM (active) |  | 11 µM (active) |  | 34.4 µM (active) | inactive
Cc1cccc(OP(=O)(Oc2cccc(C)c2)Oc2cccc(C)c2)c1 | inactive | inactive | inactive | 30.6 µM (active) | inactive |  | inactive | inactive |  | 
